Source: PubChem BioAssay (National Center for Advancing Translational Sciences (NCATS))
This is a sample that favours compounds with a hit; in the whole collection about 3.2% have one here.
LASV entry inh: inhibitors of Lassa virus binding or cell entry; Lassa virus pseudotype entry inhibition, cell reporter; Potency, µM (top dose mostly 37.9 µM), inactives show at the highest dose activity change, negative = inhibition, actives largely listed as inhibitors; hit rate 1.2% among 300,000; calls by dose curve; tested in HEK293 cells; also: nearly all actives have a fitted effect of over 50% in size
Vaccinia mCherry: vaccinia inhibition (mCherry reporter) | Vaccinia virus mCherry reporter infection, fluorescence | Potency, µM (titrated, usually from 36.5 µM), without a hit: at the top dose activity change, negative = inhibition, hits mostly inhibitors | hit rate 0.63% among 310,000 | AID 720579; calls by dose curve; tested in A549 cells; also: nearly all actives have a fitted effect of over 35% in size
Vaccinia Venus: vaccinia inhibition (Venus reporter); Vaccinia virus Venus reporter expression, fluorescence; Potency, µM (series often up to 36.5 µM), without a hit: top-dose activity change, negative = inhibition, hits mostly inhibitors; hit rate 0.46% among 330,000; calls by dose curve; tested in A549 cells; also: nearly all actives have a fitted effect of over 30% in size
MARV entry inh: blocks Marburg virus binding to or entry into cells | hit rate 1.8% among 300,000 | Potency, µM (doses to about 37.8 µM), without a hit: at the top dose activity change, negative = inhibition, most hits filed as inhibitors | AID 540276 | Marburg virus pseudotyped entry inhibition, cell reporter; calls by dose curve; tested in HEK293 cells
FMDV inh: foot and mouth disease virus antiviral activity; AID 1159524; hit rate 1.2% among 410,000; Potency, µM (highest dose often 57.9 µM), without a hit: at the top dose activity change, negative = inhibition, actives largely listed as inhibitors; FMDV antiviral cell-based qHTS; calls by dose curve; tested in HEK293T cells; also: read-out not given here; nearly all actives have a fitted effect of over 45% in size
Active calls of the source: *; [ ] = remark or other dose. % is scaled to controls: 0 for no effect and ±100 for the full control effect; potency is read from the fitted curve at half-maximal effect.

`COc1cc(/C=C2\CC/C(=C\c3ccc(OCCO)c(OC)c3)C2=O)ccc1OCCO` gave LASV entry inh 1.4%, Vaccinia mCherry inactive, Vaccinia Venus 3.8%, MARV entry inh inconclusive and FMDV inh 35.5µM*.
O=c1oc(C2(O)CCCCC2)cc2ccc(-c3ccc4[nH]ccc4c3)cc12 was read as Vaccinia mCherry 0.631µM*, Vaccinia Venus -24.7% and FMDV inh 10.9%.
O=S1(=O)CCOC[C@H](c2ccccc2)N1Cc1ccc(Cl)c(Cl)c1 was read as Vaccinia mCherry inactive and Vaccinia Venus -20.3%.
Screening Nc1c(C(=O)NCc2ccco2)c2nc3ccccc3nc2n1CCN1CCCCC1 returned LASV entry inh -2.3%, Vaccinia mCherry -12.5%, Vaccinia Venus -19.7% and MARV entry inh 8.2µM*.
Screening CC1CCN(C(=O)COC(=O)CSc2ccc(C(N)=O)cc2[N+](=O)[O-])CC1 returned LASV entry inh 12.1%, Vaccinia mCherry -4.4%, Vaccinia Venus -3.1%, MARV entry inh 1.9% and FMDV inh 2.3%.
Screening O=C(N/N=C/c1sc2ccccc2c1O)c1ccccc1 returned LASV entry inh inconclusive, Vaccinia mCherry 10µM*, Vaccinia Venus -23.3%, MARV entry inh inconclusive and FMDV inh -2.6%.
COc1ccc(Oc2c(Cl)cnn(-c3ccc(C)cc3)c2=O)cc1 was read as LASV entry inh inconclusive, Vaccinia Venus -3.2%, MARV entry inh 10µM* and FMDV inh 0.0%.
Screening COc1ccc(/C(O)=C2/C(=O)C(=O)N(c3ccccn3)C2c2ccc(F)cc2)cc1 (stereo not given) returned FMDV inh 41.8%.
Screening CCc1noc(C)c1C(=O)Nc1ccc(C)c(S(=O)(=O)N2CCCCCC2)c1 returned LASV entry inh -28.1%, Vaccinia mCherry -7.7%, Vaccinia Venus -20.6%, MARV entry inh inconclusive and FMDV inh 28.2µM*.
For COc1ccc2ccccc2c1CNCc1ccc(C)cc1 the results were LASV entry inh -5.9%[46.1 µM], Vaccinia mCherry -9.1%, Vaccinia Venus 0.2%, MARV entry inh 10µM* and FMDV inh -22.1%.
`CC(C)Oc1ccc(CNC(=O)CC(c2ccccc2)c2cc(Cl)ccc2O)cc1` (stereo not given) gave LASV entry inh 7.3µM*, MARV entry inh inconclusive and FMDV inh inconclusive.
Screening OC[C@@H]1CN(Cc2cccs2)C[C@H](n2cnc3c(NC4CCC4)ncnc32)O1 returned Vaccinia mCherry -3.7%, Vaccinia Venus -2.2% and FMDV inh -23.9%.
For Cc1ccc(C)c(S(=O)(=O)Nc2cc3c4c(c2)CCC(=O)N4CCC3)c1 the results were LASV entry inh -28.4%, Vaccinia mCherry -22.2%, Vaccinia Venus -9.7%, MARV entry inh -9.0%[46.1 µM] and FMDV inh 48.1%.
For c1ccc(Oc2nc(-c3ccccn3)nc3ccccc23)cc1 the results were LASV entry inh inconclusive, Vaccinia mCherry inconclusive, Vaccinia Venus inconclusive, MARV entry inh inconclusive and FMDV inh -9.2%.
For CN(C(=O)c1ccc2c(c1)N(Cc1cccc(Cl)c1)C(=O)c1ccccc1S2(=O)=O)C1CCCCC1 the results were LASV entry inh 10µM*, Vaccinia mCherry -3.4%, Vaccinia Venus -2.3% and FMDV inh -4.4%.
`COc1cccc(C(=O)COc2cccc(NC(=O)c3cccc([N+](=O)[O-])c3)c2)c1` gave LASV entry inh inconclusive, Vaccinia Venus inconclusive, MARV entry inh inconclusive and FMDV inh 28.2µM*.
`CCOc1ccc(C2c3c(-c4cc(C)ccc4O)n[nH]c3C(=O)N2Cc2cccnc2)cc1OCC` (stereo not given) gave LASV entry inh inconclusive, Vaccinia mCherry -8.3%, Vaccinia Venus -0.7%, MARV entry inh inconclusive and FMDV inh -17.7%.
`Cc1ccc(NC(=O)c2cnn(-c3ccccc3)c2C)cc1C` gave LASV entry inh 3.16µM*, Vaccinia mCherry -9.8%, Vaccinia Venus -18.5%, MARV entry inh inconclusive and FMDV inh -40.6%.
Screening Nc1ccc(S(=O)(=O)c2ccccc2)nc1 returned Vaccinia mCherry inactive, Vaccinia Venus -5.5% and FMDV inh 3.3%.
`O=C(NCc1ccncc1)c1cnn(-c2nccc(-c3cc4ccccc4o3)n2)c1C1CC1` gave Vaccinia mCherry -16.6%, Vaccinia Venus -11.4% and FMDV inh -19.4%.
